Reference: PubChem BioAssay (Tox21)
Records with an inconclusive call do not appear. Calls of active or inactive are those of the source. Calls follow the shape of the dose curve; as a rule, active = well fitted cell-killing curve with a large enough effect in the repeat runs; inconclusive = weak or mixed curves, or effect the other way; inactive = flat fitted curve, though single readings scatter.

Assay: qHTS RealTime-Glo MT Cell Viability Assay in HEK293 cells - 16 hour (AID 1224872); also: top concentration of the series differs between compounds; nearly all actives have a fitted effect of over 50% in size
Settings: RealTime-Glo luminescence; series mostly up to 76.8 µM; activity change, negative = cytotoxicity: at the top concentration
Description: National Center for Advancing Translational Sciences [NCATS]
NIH Chemical Genomics Center [NCGC]
U.S. Environmental Protection Agency [EPA]
National Institutes of Environmental Health Sciences [NIEHS]
National Toxicology Program [NTP]
U.S. Food and Drug Administration [FDA]
Measure of cell viability is critical in the cell-base assay. Analysis of cell viability is necessary for the characterization of cell responses to cytotoxic drugs and environmental stress. A RealTime-Glo MT Cell Viability Assay to monitor cell viability in real time of continues cell culture during 40 hours of compound treatment was used to screen Tox21 10K library compounds in Hek293 cells. The RealTime-Glo MT Cell Viability Assay is a nonlytic, homogeneous, bioluminescent method to measure cell viability in real time using a simple, plate-based method. The assay involves adding NanoLuc luciferase and a cell-permeant prosubstrate to cells in culture. Viable cells reduce the proprietary prosubstrate to generate a substrate for NanoLuc luciferase. This substrate diffuses from cells into the surrounding culture medium, where it is rapidly used by the NanoLuc Enzyme to produce a luminescent signal. The signal correlates with the number of viable cells, making the assay well suited for cytotoxicity studies.
Tox21 Assay Protocol Summary:
The mixture of Hek293 cell suspension and reagents were dispensed at 600cells/6 ul/well in 1536-well tissue culture treated black solid bottom plates using a Multidrop dispenser. After the assay plates were incubated at a 37 C/5% CO2 incubator for 5 hours, 23 nL of compounds dissolved in DMSO, positive and negative controls was transferred to the assay plate by a pintool work station. The plates were incubated at 37 C for 40 hours. The luminescence intensity were measured at 0h, 8h, 16h, 24h, 32h and 40h time points using ViewLux plate reader during compound treatment.
% is scaled to controls: 0 for no effect and ±100 for the full control effect.

SMILES | activity change, negative = cytotoxicity
CC(C)(O)c1ccc(C(C)(C)O)cc1 | 0.709% (inactive)
c1cc2ccc3ccc4ccc5cccc6c(c1)c2c3c4c56 | -0.658% [at 2.72 µM] (inactive)
Cc1ccccc1OCC(=O)O | 1.89% (inactive)
NC[C@H]1O[C@H](O[C@H]2[C@H](O)[C@@H](O[C@H]3O[C@H](CO)[C@@H](O)[C@H](N)[C@H]3O)[C@H](N)C[C@@H]2N)[C@H](N)[C@@H](O)[C@@H]1O | 6.75% [at 15.8 µM] (inactive)
CC(=O)Nc1ccc(S(=O)(=O)Nc2cc(C)on2)cc1 | 4.3% [at 35.3 µM] (inactive)
CCCCCCCCCCCC(C)=O | 6.23% (inactive)
CC(C)(C)C(=O)CCc1ccc(Cl)cc1 | 15.7% (inactive)
COC(=O)/C=C(\C)CCC=C(C)C | 5.87% (inactive)
C[C@H]1COc2c(C3(N)CC3)c(F)cc3c(=O)c(C(=O)O)cn1c23 | 1.16% [at 35.3 µM] (inactive)
CCCCCC(=O)CC | 12.1% (inactive)
COC(=O)C(c1ccccc1Cl)N1CCc2sccc2C1 (stereo not given) | -8.16% [at 35.3 µM] (inactive)
Nc1nc(Cl)cc(Cl)n1 | 7.79% (inactive)
COCCCOc1cc(C[C@@H](C[C@H](N)[C@@H](O)C[C@H](C(=O)NCC(C)(C)C(N)=O)C(C)C)C(C)C)ccc1OC | -0.913% [at 35.3 µM] (inactive)
O=C(O)P(=O)(O)O | 2.98% [at 35.3 µM] (inactive)
Cc1ccc(S(=O)(=O)NC(=O)NN2CC3CCCC3C2)cc1 (stereo not given) | 14.8% [at 35.3 µM] (inactive)
CC1(C)C(=O)C(C)(C)C1=O | 10.8% (inactive)
C[C@@H]1CCC[C@H](C)N1CCCC(O)(c1ccccc1)c1ccccn1 (stereo not given in full) | 0.608% [at 35.3 µM] (inactive)
CN(C)c1cc(NC(=O)CNC(C)(C)C)c(O)c2c1C[C@H]1C[C@H]3[C@H](N(C)C)C(=O)C(C(N)=O)=C(O)[C@@]3(O)C(=O)C1=C2O | 0.294% [at 35.3 µM] (inactive)
N=C(N)N | 3.84% [at 35.3 µM] (inactive)
Cc1cc2c(cc1CC(=O)c1sccc1S(=O)(=O)Nc1onc(C)c1Cl)OCO2 | 2.6% [at 35.3 µM] (inactive)

SMILES | activity change, negative = cytotoxicity
CC(C)(C)c1ccc(C(=O)CCCCl)cc1 | -2.39% [at 35.3 µM] (inactive)
C=CC(=O)OCC[N+](C)(C)C | 10.7% (inactive)
CCCOc1ccc(C(=O)OCCN(CC)CC)cc1N | -7.41% [at 35.3 µM] (inactive)
Nc1ccc(C(=O)NCC(=O)O)cc1 | -0.0264% [at 35.3 µM] (inactive)
CCCCCCC(=O)c1ccccc1 | -5.25% (inactive)
CNC(C)=O | 6.43% (inactive)
CCCCCCCCCCCCCCCC(=O)OC | -4.38% [at 15.8 µM] (inactive)
CCC(C)SSC(C)CC (stereo not given) | 15.4% (inactive)
CCCCS | 5.64% (inactive)
c1coc(Cn2cccc2)c1 | 1.68% (inactive)
Cc1nnc(C(=O)NC(C)(C)c2nc(C(=O)NCc3ccc(F)cc3)c(O)c(=O)n2C)o1 | 13.1% [at 35.3 µM] (inactive)
CN(C)CCc1c[nH]c2ccc(CS(=O)(=O)N3CCCC3)cc12 | -0.667% [at 35.3 µM] (inactive)
CC(C)C[P+](C)(CC(C)C)CC(C)C | 0.101% (inactive)
Cc1ccc(OC(=O)CC(C)C)cc1 | -0.478% (inactive)
CCOC(=O)CC | 18.4% (inactive)
CCCc1ccc(O)c(OC)c1 | 5.96% (inactive)
C[C@@H]1NC(=O)[C@@H](N)CNC(=O)[C@H](C2CCNC(N)=N2)NC(=O)/C(=C/NC(N)=O)NC(=O)[C@H](CNC(=O)C[C@@H](N)CCCN)NC1=O (stereo not given in full) | 0.93% [at 0.29 µM] (inactive)
N=C(N)N1CCc2ccccc2C1 | 1.8% [at 6.97 µM] (inactive)
O=C(O)Cc1ccccc1Oc1ccc(Cl)cc1Cl | 4.7% [at 35.3 µM] (inactive)
CCCCCCCOC(C)=O | -1.49% (inactive)
